Measurements published in PubChem BioAssay AID720513 (Broad Institute, 2013).
About 480 (23%) of roughly 2,100 compounds were called active. Not shown: some 5% with an inconclusive outcome.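 Rule for the calls: active = fitted curve reaches 40% activation at or below the top valid concentration, in every replicate test; inconclusive = replicate tests disagree on the call; inactive = the rest, including activity in the opposite direction.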 A selection follows. Entries with a potency or affinity are not part of this list.

assay: activators raising PGC1a acetylation in cells, dose response, cell-based, cherry-picked samples, set 6 (AID 720513); settings: U2OS PGC1a acetylation AlphaLISA, overnight, 0 = neutral, -100 = inhibitor control; series mostly up to 19.5 µM; activation (acetylation increase): at the top concentration;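 note: cells made to overexpress flag tagged PGC1a plus GCN5 acetyltransferase by viral infection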

Activation (acetylation increase), inactive:
Cc1cc(-c2ccc(Cl)cc2)n2ncnc2n1 -15.3%
CO[C@@H]1CN(C)C(=O)c2cc(NC(C)=O)ccc2OC[C@H](C)N(C(=O)c2cccnc2)C[C@H]1C -7.97%
COc1ccc(C2c3c(oc4ccccc4c3=O)C(=O)N2CCN2CCOCC2)cc1OC (stereo unspecified) 6.79%
CCOc1ccc2c(c1)C(C)=CC(C)(C)N2S(=O)(=O)c1ccc(NC(C)=O)cc1 8.98%
Cn1cnc(S(=O)(=O)N2C[C@@H](O)COC[C@H]3O[C@H](CC(=O)NCc4cc(F)cc(F)c4)CC[C@@H]32)c1 17.1%
CCn1c(COc2ccc(=O)n(-c3ccccc3)n2)nnc1SCc1ccc(C)cc1 26.3%
O=S(=O)(Nc1nc2c(s1)CCCC2)c1ccc(F)cc1 16.7%
CC(C)(C)Cc1nnc(NS(=O)(=O)c2ccc(F)cc2)s1 20.2%
CC(C)CC#Cc1ccc2c(c1)O[C@@H](CN(C)C)[C@H](C)CN([C@@H](C)CO)S2(=O)=O 13.1%
Cn1ccc2cc(OCc3ccccc3)ccc21 11%
N=c1sccn1CC(=O)Nc1ccccc1Sc1ccccc1 -28.5%
Cc1cc(C)c(S(=O)(=O)N2CC=C(c3ccccc3)CC2)c(C)c1 36.4%
COC(=O)c1c(C)oc(C)c1S(=O)(=O)Nc1ccccc1 -8.61%
CCCCCCNC(=O)c1ncn[nH]1 -9.03%
O=C(N[C@@H]1CC[C@@H](CCNS(=O)(=O)c2ccccc2Cl)O[C@@H]1CO)c1ccc(F)cc1 2.33%
O=C(Nc1ccc(OC(=O)c2ccccc2)c(-c2nc3ccccc3s2)c1)c1ccccc1 8.72%
N=C1C(c2nc3ccccc3s2)=C(O)CN1NC(=O)c1ccc([N+](=O)[O-])cc1 31.2%
O=C(NCC1CCCO1)c1cc2c([nH]c3ccccc32)c(-c2cccc(Cl)c2)n1 (stereo unspecified) 40%
CNC[C@@H]1OCCCC[C@@H](C)Oc2ccc(NS(=O)(=O)c3ccc(C)cc3)cc2C(=O)N([C@H](C)CO)C[C@@H]1C 15.5%
COc1cc(Cl)c(S(=O)(=O)N2CC(C)OC(C)C2)cc1Cl (stereo unspecified) 26.5%
O=C(OCc1nc(-c2ccccc2)oc1COC(=O)c1ccco1)c1ccco1 -3.75%
COc1ccc(N(CC(=O)Nc2ccccc2Cl)S(=O)(=O)c2ccc(C)cc2)cc1OC 7.4%
Cc1cc(Cl)ccc1OCC(=O)Nc1cccc(S(=O)(=O)NC2=NCCCCC2)c1 7.74%
N#CC1=C(N)Oc2c(ccc3ccccc23)C1c1ccsc1 (stereo unspecified) -48.4%
C[C@H]1CN([C@@H](C)CO)C(=O)c2cc(C#Cc3ccccc3)cnc2O[C@@H]1CN(C)C(=O)c1ccccc1F -9.97%
c1cncc(CNc2ncnc3ccc(-c4ccoc4)cc23)c1 11.1%
COC(=O)c1cc(CN2C(=O)c3ccccc3C2=O)c(O)c([N+](=O)[O-])c1 36.6%
O=C(Nc1nc(-c2ccccn2)cs1)c1ccccc1-n1cnnn1 10.9%
O=C(Nc1ccccc1N1CCOCC1)C1(c2ccc(Cl)cc2)CCC1 19.7%
O=C(c1ccc(CN2CCOCC2)cc1)N1CCN(Cc2ccccc2)CC1 10.3%
C#CCN1C(=O)C(O)(CC(=O)c2ccc(OC)c(OC)c2)c2ccccc21 (stereo unspecified) 7.98%
CC(C)C#Cc1cnc2c(c1)C(=O)N([C@H](C)CO)C[C@H](C)[C@H](CN(C)C(=O)c1ccccn1)O2 3.01%
CCOc1ccc(N2CC(C(=O)Nc3ccc(S(=O)(=O)NCC4CCCO4)cc3)CC2=O)cc1 (stereo unspecified) 17.9%
O=C(c1cccc(N2C(=O)C3C4C=CC(C4)C3C2=O)c1)N1CCCc2ccccc21 (stereo unspecified) 8.25%
COc1ccc(F)cc1CN1CCN(CC(=O)N2CCc3ccccc32)CC1 -12.8%
C[C@H](CO)N1C[C@H](C)[C@@H](CN(C)C(=O)Nc2ccc(-c3cccs3)cc2)OCc2cnnn2CCCC1=O -3.11%
CCCc1cn(CC[C@@H]2CC[C@H](NC(=O)Nc3ccc4c(c3)OCO4)[C@@H](CO)O2)nn1 -8.84%
O=c1c2cn(Cc3ccc(F)cc3)c3ccc(F)cc3c-2nn1Cc1ccc(F)cc1 3.94%
FC(F)(F)c1ccc(Cl)c(-n2c(-c3cc(-c4ccco4)[nH]n3)n[nH]c2=S)c1 -12.5%
C[C@H](CO)N1C[C@H](C)[C@H](CN(C)Cc2ccncc2)OCc2cn(nn2)CCCC1=O 25.1% [at 21 µM]
COCC(=O)N1C[C@@H](C)[C@@H](OC)CN(C)C(=O)c2ccc(NC(=O)c3cnccn3)cc2OC[C@@H]1C -10.3%
CC(=O)n1nc2nc(C)cc(C)c2c1N -25.1%
CCS(=O)(=O)Nc1ccc2c(c1)C(=O)N(C)C[C@@H](OC)[C@H](C)CN(Cc1ccccn1)[C@@H](C)CO2 -1.3%
O=C(COC(=O)Cc1ccc(S(=O)(=O)N2CCOCC2)s1)NCCc1ccccc1 -11.5%
O=C(O)C1CCCN1S(=O)(=O)c1cc(Cl)ccc1Cl (stereo unspecified) 6.52%
C[C@@H]1CN([C@@H](C)CO)C(=O)CCCn2nncc2CO[C@H]1CN(C)S(=O)(=O)c1ccc(Cl)cc1 -1.78%
CCCCN(CCCC)CCNC(=O)c1ccc2nc(-c3ccccc3NC(C)=O)c(=O)[nH]c2c1 28.6%
COCCCNC(=O)c1ccc(Cn2c(=O)c3ccccc3n(Cc3ccccc3C)c2=O)cc1 39.4%
CCCOc1ccc2ccccc2c1/C=C1\SC(=O)NC1=O -9.84%
Nc1nc(SCC(=O)Nc2ccccc2Sc2ccc(Cl)cc2)n[nH]1 19.6%
C[C@@H]1CN([C@H](C)CO)C(=O)c2cc(-c3ccccc3)cnc2O[C@H]1CN(C)C(=O)Cc1ccccn1 -7.93%
CN(C)CCNC(=O)c1cccc2c(-c3ccc(F)c(F)c3)coc12 20.9%
O=C(CSc1nnc(-c2ccco2)n1-c1ccccc1)Nc1c(Cl)cc(Cl)cc1C(=O)O 9.43%
CCC(=O)Nc1cccc(C(=O)/C=C/c2ccccc2)c1 -64.7%
Cc1ccc2oc(Nc3nc(C)c(C)c(C)n3)nc2c1 -3.44%
O=C(/C=C/c1cccs1)c1ccc(NC(=O)c2cccc(Br)c2)cc1 -11.5%
COC(=O)/C=C/c1cnc2ccccc2c1 -0.261%
CC(c1ccccc1)N1C(=O)NC(NC(=O)c2cccnc2)(C(F)(F)F)C1=O (stereo unspecified) 7.53%
CCC(=O)Nc1ccnc(-c2cccnc2)n1 22.6%
O=C(CCS(=O)(=O)c1ccc(Cl)cc1)Nc1nccs1 12.8%
OC[C@H]1[C@H](c2ccc(C#CC3CCCC3)cc2)[C@@H]2CN(CCC(F)(F)F)CCCCN12 -58%
